Assay outcomes: PubChem, NMMLSC
An excerpt weighted towards active compounds, which were near 1.7% of everything screened.
FPR binder: human FPR ligands by binding competition, primary screen, cell-based, FPRL1 counter-screen, flow cytometry; fMet-Leu-Phe receptor (Homo sapiens), P21462; inhibition, % (no concentration beside the values); actives 0.74% (n = 24,000); FPR-expressing cells, fluorescent ligand binding; AID 440, 2006;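 further: 0% = buffer wells and 100% = receptor blocker peptide wells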
Target sequence (P21462 whole entry, looked up): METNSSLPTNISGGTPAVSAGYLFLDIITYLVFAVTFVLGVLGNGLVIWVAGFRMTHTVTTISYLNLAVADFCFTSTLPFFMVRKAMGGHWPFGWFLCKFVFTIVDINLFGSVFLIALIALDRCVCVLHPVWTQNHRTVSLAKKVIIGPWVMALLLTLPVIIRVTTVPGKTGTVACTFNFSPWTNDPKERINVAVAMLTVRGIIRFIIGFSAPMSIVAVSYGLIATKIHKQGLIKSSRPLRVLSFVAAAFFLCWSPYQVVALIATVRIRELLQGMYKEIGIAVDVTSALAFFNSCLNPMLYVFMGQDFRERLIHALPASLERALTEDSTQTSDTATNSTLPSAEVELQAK
Prostate diff: activators of LNCaP prostate cell differentiation, primary screen, flow cytometry side scatter. 4 d. side scatter shift, % at 10 µM. actives 0.56% (n = 24,000);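 active means side scatter shift above 30%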;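 further: androgen-responsive LNCaP prostate cancer cells in charcoal-stripped serum medium; percent of cells past a gate set so DMSO wells show 10% shift; higher shift means more granular cells and more differentiation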
S aureus QS inh: S. aureus quorum sensing inhibitors, primary screen, RNAIII-GFP reporter, flow cytometry. S. aureus RN6390 RNAIII-GFP reporter, AIP-induced, flow cytometry 3 h. inhibition, % at 2 µM. actives 0.3% (n = 24,000). AID 527, 2006;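 active means share of bacteria positive for the green fluorescent reporter and its mean brightness both inhibited by 50% or more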;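 further: 0% = AIP-stimulated control and 100% = unstimulated bacteria without AIP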
FPRL1 binder: human FPRL1 ligands by binding competition, primary screen, cell-based, FPR counter-screen, flow cytometry | N-formyl peptide receptor 2 (Homo sapiens), P25090 | FPRL1-expressing cells, fluorescent ligand binding inhibition | inhibition, % (test concentration not listed) | actives 0.3% (n = 24,000);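 further: 0% = buffer alone and 100% = receptor blocker peptide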
* marks the source's active call; other numbers are inactive results; ? = inconclusive; · = not tested or not shown. Unless noted, no stated cut-off is given here; in the data, active means inhibition above about 30%; inconclusive means no clear call, values can overlap the other calls; inactive means below that.

SMILES	FPR binder	Prostate diff	S aureus QS inh	FPRL1 binder
Cc1oc(-c2cccc(Cl)c2)nc1CN1CCC(C(=O)NCc2ccco2)CC1	-1.9	8.0	0.1	-2.1
COC(=O)c1ccc2c(=O)n(Cc3ccc4c(c3)OCO4)c(SCC(=O)N3CCCC3)nc2c1	2.2	4.0	6.6	0.6
COc1ccc(-n2cc(-c3ccccc3)c3c(N4CCN(CCO)CC4)ncnc32)cc1	4.7	44.0*	1.4	-1.8
COc1ccc(Cl)cc1N1CCN(CCNC(=O)Nc2ccccc2C)CC1	13.5	45.0*	0.1	-0.8
CN1CCN(S(=O)(=O)c2ccc(Sc3nnc(-c4cccs4)n3-c3ccccc3)nc2)CC1	-2.5	13.0	1.3	6.1
CCC(=O)Nc1nonc1-c1nc2ccccc2n1CC(C)C	-4.8	1.0	-0.3	2.3
Cc1ccc(C2C(C(=O)c3sc(C)nc3C)=C(O)C(=O)N2CCN2CCOCC2)o1 (stereo not given)	35.3*	·	·	25.6
COc1ccc(-c2nc(CN3CCC(C(=O)NC4CCCc5ccccc54)CC3)c(C)o2)cc1OC (stereo not given)	-3.7	39.0*	1.2	-1.5
CCOC(=O)Cc1cc(=O)n2[nH]c(C)c(C#N)c2n1	-14.6	·	·	-7.7
CC(=O)Oc1c(S(=O)(=O)c2ccc(C)cc2)c(C)nn1C(C)(C)C	-3.5	1.0	77.6*	-4.9
COc1ccc2cc3cc(C(=O)NCCN4CCN(c5ccccc5F)CC4)oc3nc2c1	-3.1	4.0	0.8	-1.7
O=C(Nc1ccc2c(c1)OCCO2)C1CCCN(S(=O)(=O)c2cnc[nH]2)C1 (stereo not given)	-1.6	2.0	-2.5	-3.4
COc1ccc(NC(=O)C2C(=O)NC3(C)CC2c2ccccc2O3)cc1 (stereo not given)	12.5	11.0	-1.3	30.1*
CCc1ccc(-c2nc(CN3CCC(C(=O)NCCc4ccc(OC)c(OC)c4)CC3)c(C)o2)cc1	-0.5	32.0*	0.5	0.5
COc1ccccc1N1CCN(CCCNC(=O)Nc2ccccc2C)CC1	-16.5	3.0	-8.1	-19.4
COc1ccc(-n2c(Cc3cccn3C)nnc2SCC(=O)Nc2ccc(Cl)cc2)cc1	55.6*	9.0	19.3	1.0
Cc1ccc(C)c(-n2c(CNC(=O)c3ccco3)nnc2SCC(=O)N2CCc3ccccc32)c1	55.1*	3.0	0.6	0.4
CCOC(=O)N1CCC(NC(=O)CCc2nc(-c3ccc(C)cc3)no2)CC1	-1.6	16.0	-2.4	-1.5
CC(=O)C(Sc1nc(-c2ccco2)nc2c1c(=O)n(C)c(=O)n2C)C(=O)N(C)C (stereo not given)	-2.2	6.0	0.9	-3.2
Cc1cccn2c(=O)c3cc(C(=O)NC4CCCC4)c(=N)n(C4CCCC4)c3nc12	10.0	19.0	1.5	-3.2
COc1ccc(-c2cn3cccnc3n2)cc1NC(=O)c1ccc(Br)o1	3.0	7.0	0.2	10.4
COc1ccc(C2C(C(=O)c3cccs3)=C(O)C(=O)N2c2nnc(C)s2)cc1OC (stereo not given)	36.3*	·	·	26.8
CCOC(=O)Cn1c(=O)oc2cc(S(=O)(=O)Nc3ccc(N(CC)CC)cc3C)ccc21	-47.6	12.0	90.2*	?
CCOC(=O)N1CCC(N2C(=O)c3ccc(C(=O)NC4CCCCCC4)cc3C2=O)CC1	-11.1	11.0	5.4	-0.6
CCOc1ccc(N(CC(=O)NCc2cccc(OC)c2)S(=O)(=O)c2c(C)noc2C)cc1	1.6	6.0	-0.4	-3.1
SMILES	FPR binder	Prostate diff	S aureus QS inh	FPRL1 binder
Cc1ccc(S(=O)(=O)c2c(C)nn(C(C)(C)C)c2OC(=O)c2ccco2)cc1	0.5	14.0	-18.6	-2.5
COc1ccc(CN(C(=O)c2ccccc2OC)C2CCS(=O)(=O)C2)cc1 (stereo not given)	51.4*	19.0	-0.6	50.6*
Cc1c(C(=O)NCc2ccc3c(c2)OCO3)oc2ccc(S(=O)(=O)N3CCC(C)CC3)cc12	-2.5	5.0	0.1	11.0
COc1cccc(C2C(C(=O)c3cccs3)=C(O)C(=O)N2CCCn2ccnc2)c1OC (stereo not given)	32.4*	13.0	-0.4	-1.4
Cn1c(=O)oc2cc(S(=O)(=O)N3CCC(C(=O)NCC4COc5ccccc5O4)CC3)ccc21 (stereo not given)	31.1*	7.0	-2.1	19.6
COc1ccc(-c2noc(CCC(=O)NCCCN3CCC(Cc4ccccc4)CC3)n2)cc1	-2.8	32.0*	-1.3	1.5
CCOc1cc(C2C(C(=O)c3ccco3)=C(O)C(=O)N2CCc2ccccc2)ccc1O (stereo not given)	86.0*	·	·	-3.6
COc1ccc(CCNC(=O)C2CCN(Cc3nc(-c4ccccc4F)oc3C)CC2)cc1OC	-3.9	4.0	-2.7	-6.0
Cc1cc(S(=O)(=O)N2CCN(c3ccc(F)cc3)CC2)c(C)s1	-0.8	16.0	-0.3	-0.9
COc1ccc(N2CCN(Cc3nc4c(c(=O)n(C)c(=O)n4C)n3Cc3ccccc3C)CC2)cc1	4.8	4.0	1.0	-3.2
Cn1c(=O)oc2cc(S(=O)(=O)N3CCC(C(=O)NCc4cccs4)CC3)ccc21	0.9	15.0	-2.9	5.9
COc1ccc(C(C)NC(=O)C2C(=O)NC3(C)CC2c2ccccc2O3)cc1 (stereo not given)	1.7	12.0	0.1	0.9
CC1=C(C)C(=O)NC(Nc2nc(C)c3cc(C)cc(C)c3n2)N1 (stereo not given)	-1.9	4.0	1.0	-1.5
Cc1cc(C)n(Cc2ccc(F)cc2)c(=O)c1C#N	0.5	17.0	-1.4	2.3
COc1ccc(Oc2ccc(/C=C/C(=O)c3cccc(OC)c3)cc2[N+](=O)[O-])cc1	·	·	-1.1	·
Cn1c(C(=O)NCCCN2CCCC2=O)cc2c(=O)n3ccccc3nc21	5.1	7.0	-2.0	0.9
Cc1cc(C)n2nnnc2c1C#N	2.4	37.0*	1.9	-7.5
COc1ccc2cc3cc(C(=O)Nc4ccccc4N4CCN(C)CC4)oc3nc2c1	-0.6	62.0*	1.2	-2.0
COc1ccc(C2C(C(=O)c3sc(C)nc3C)=C(O)C(=O)N2CCN(C)C)cc1 (stereo not given)	3.7	9.0	-0.3	-2.0
Cc1cc(NC(=O)C2CCCC2)nc2c1c(=O)oc1ccccc12	-2.3	6.0	54.1*	-12.9
CN(C(=O)c1ccccn1)c1nnc(-c2cccnc2)s1	-3.3	32.0*	-0.3	-0.3
COc1cccc(-c2nn(C)c3sc(C(=O)Nc4ccc5c(c4)OCCO5)cc23)c1	6.5	24.0	82.1*	5.4
Cc1nc(C)c(C(=O)C2=C(O)C(=O)N(CCCn3ccnc3)C2c2ccc(Cl)cc2)s1 (stereo not given)	38.3*	·	·	23.7
CCOc1ccccc1NC(=O)c1nc[nH]c1C(=O)Nc1ccccc1OCC	-4.5	64.0*	-1.4	-7.9
CCCN1Cc2cccc(C(=O)Nc3ccc(N4CCN(CC)CC4)cc3)c2C1=O	0.5	13.0	-1.1	-0.3
Cc1cc(=O)n2nc(N3CCCC(C(=O)NCCCN4CCc5ccccc5C4)C3)sc2n1 (stereo not given)	-2.2	38.0*	1.7	-1.4
CC1CCN(S(=O)(=O)c2ccc3c(c2)oc(=O)n3CC(=O)NCc2ccc3c(c2)OCO3)CC1	38.8*	20.0	66.6*	-4.5
CCOC(=O)Cc1cc(=O)n2[nH]c(C)c(-c3ccccc3)c2n1	51.2*	·	·	26.0
Cc1ccsc1C1C2=C(CC(C)(C)CC2=O)Nc2ncnn21 (stereo not given)	36.0*	9.0	-2.4	2.0
CCN(CC)CCNC(=O)c1nn(-c2ccc(C)cc2)c(=O)c2c1c1ccccc1n2C	1.0	36.0*	6.0	-15.4
